The supplement of paper PMC3334620
In all, about 33,000 sequences were measured (“E-score (-0.5 to 0.5)”: median about -0.017, highest 2% from about 0.3 on). For the sample, the highest values were picked, then their nearest neighbours and some sequences at random.

target: T1, Sut1 (UniProt P53032); assay: PBM E-score (8-mer binding enrichment) (E-score (-0.5 to 0.5)); higher = stronger / more preferred TF binding; conditions: protein concentration: 200 nM; construct: GST-full length
T1 sequence: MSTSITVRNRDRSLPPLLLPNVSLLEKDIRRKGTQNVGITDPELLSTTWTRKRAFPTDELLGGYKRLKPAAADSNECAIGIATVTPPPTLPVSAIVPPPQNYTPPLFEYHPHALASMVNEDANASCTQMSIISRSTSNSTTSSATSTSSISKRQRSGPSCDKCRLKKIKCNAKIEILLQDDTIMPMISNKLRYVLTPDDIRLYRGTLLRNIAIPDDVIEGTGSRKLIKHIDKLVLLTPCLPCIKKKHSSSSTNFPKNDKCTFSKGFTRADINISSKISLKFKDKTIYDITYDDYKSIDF
Experimental: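 Universal 'all 10-mer' protein binding microarrays (Agilent AMADID 015681) probed with GST-tagged S. cerevisiae TFs (full-length or DBD) made by in vitro transcription/translation (PURExpress), about 100-200 nM. Bound TF was detected with fluorescent anti-GST. Each ungapped 8-mer (which stands for itself and its reverse complement) is scored by the PBM enrichment score (E-score), a modified Wilcoxon-Mann-Whitney statistic from -0.5 to +0.5, computed with the Universal PBM Analysis Suite. Scale: above 0.35 generally sequence-specific binding.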

Sequence	PBM E-score
AAGTCCTC	0.0867
ATCGGAAC	0.14
GGAACTCC	0.356
CCCTCGAC	-0.327
CTTCCGTA	0.181
CCCCGGGG	0.198
GTATAAAC	0.227
CGATTGAG	-0.0533
AGCCCATA	-0.137
TCGGAAAA	0.372
AAATTGCA	-0.0262
AAAACTAG	0.0495
AAATTATT	0.328
ATCACCTA	-0.13
CAACCCCG	0.355
CGACTTAA	0.00564
GCGCGGAC	0.218
CCGTTCTC	0.0465
AAAACGGA	0.244
ACGCTATA	-0.103
TCACCGGA	0.397
CTCTTAAA	0.302
AAAACAAT	0.215
ACATACTG	0.0299
ACTCATAC	0.0873

Sequence	PBM E-score
AATCCGGT	0.258
TACACTCA	0.0601
ATGTGATC	0.144
GAATGTCC	0.282
CGGAGACC	0.315
ACTCCGTG	0.473
GCCTCGGA	0.198
CGCGACAC	0.0583
CACTATCA	-0.0232
ACCGGAGT	0.492
CAGAGTCA	-0.379
GACTTCAC	-0.00592
TTCGGAAA	0.252
ATGAACCC	0.00896
ACGCATCA	-0.0138
TCACCCCA	-0.0213
ATCCGAAG	0.101
CGACCGGA	0.191
CTACGGAA	0.0897
GGAGTTCA	0.339
TCGACAAA	0.213
CGCGACAG	-0.283
ACTCCGCA	0.473
CTTAATAA	0.217
ACTGTGAC	-0.142

Sequence	PBM E-score
CGCACACA	-0.161
AAACCCCG	0.441
CACCGGTG	0.0775
GAAACTGA	-0.0944
ACTAGGCC	-0.243
CATCTAAG	-0.107
CGCCGATA	-0.197
TAATTTCA	0.346
ATGGCCGG	-0.0767
ACATCGCC	-0.112
GCGGAAAA	0.174
AGGACATA	-0.0903
CGTTTATC	0.171
GAGCTACA	-0.127
AATATATC	0.322
TAAAGAAA	0.301
GGTCCCGA	0.093
AAAAATAA	0.326
CCCGGGCA	-0.229
ACAGATAT	0.0244
CCCGTAGA	-0.245
CTATCGGC	-0.13
TCCTTCCA	-0.243
AGGACTCC	0.129
ATTTTGTA	0.318

Sequence	PBM E-score
AATAATAG	0.157
CCACCGGC	0.0248
CTAACTGA	0.0767
ATACCGGA	0.326
GAAAACAA	0.184
CTGAGTGC	-0.199
CACTCGGA	0.266
ACTCCGCC	0.438
AATTTATA	0.276
AATTTTAA	0.295
ACCGGCAA	-0.198
CGTTGCGC	-0.153
GGCGTCGA	-0.167
CTTTATTA	0.261
TCTCAGAA	-0.12
CGTTCGGA	0.385
GTTTCGGA	0.334
ATTCTCCA	-0.0299
CCACGGAA	0.178
ATAAATAG	0.295
TGCCGGAA	0.188
ATGATAAA	0.233
GCCCGCAA	-0.0979
AATCACGT	-0.0474
AGTCTCCC	-0.0841

Sequence	PBM E-score
AACCGGTC	0.0286
CGCAATGA	-0.0747
AACTTCTA	0.131
CATCTCCG	0.478
CATCTTCG	-0.0746
ATCGGAGG	0.0998
CAATATCA	0.188
TAGCCCCA	-0.121
ATATAAAC	0.227
CGGGTTGA	-0.223
CTTTTGAA	0.152
ATTTTCCC	-0.105
ATCGGATA	0.288
CAGTTCTA	-0.125
CACTCCGA	0.471
AGCCACCG	-0.122
CTTATATA	0.334
TTCATGAA	0.00239
ATCCGTGA	-0.119
GAATTCAC	0.0262
GAAAAACA	0.125
CCGAGAAA	0.339
CACAAATA	0.13
CGCCGGAG	0.391
ATCCGCAG	0.0529

Sequence	PBM E-score
CTATTGAA	0.226
AAGCATAC	0.164
AAAAAAAC	0.159
ACCAACCC	-0.212
ACGGAGCG	0.2
AGAGTTAA	0.0656
AATAGGCC	0.0314
CGTACTAC	0.0559
CACGGACA	0.153
CGACATCA	0.143
AACCGGAA	0.229
CAGGTTGC	-0.135
TATAACAA	0.319
TCTTAGAA	0.283
CGGACATA	0.433
ACCGTAGA	0.0336
ATGGGGAA	-0.0455
AAAGATTA	0.306
TGTTTTAA	0.253
GCACCGTA	0.0972
AAAAGTCA	0.15
ACTTATAC	0.264
ATACGGGC	-0.126
AGATTAAT	0.222
AATCTCTG	-0.129

Sequence	PBM E-score
ACCCTGGG	-0.279
CGAACTCG	-0.0661
ATACAATA	0.299
CTCGGAGA	0.419
ACATCAAT	0.201
CTTGAGAA	-0.0815
CTCGGAAC	0.182
GGTCGGAC	0.259
GCGGACTA	0.404
GACTTCGC	0.0243
ACACGGAA	0.18
CGATTCTA	-0.0107
ATAAATAT	0.341
CATAACAA	0.179
CTTACTAC	0.0954
ATCCGCGA	-0.0287
AGCCGGTG	0.00841
GCATGCGA	0.0246
AGAATGCA	0.0147
AACCTTTG	0.0541
AGGAGATC	0.0207
CATGTGAC	-0.0811
ATTCATGA	-0.0184
